Hits are enriched below; roughly 0.47% of the tested compounds scored in any of these assays.
AID inh: blocks human AID cytidine deaminase activity. Potency, µM (doses to about 115 µM), hits mostly inhibitors. Q9GZX7. 0.32% of 91,000 active. AID 1347428. AID deamination FRET fluorescence, UDG-coupled, 4 h; also: nearly all actives have a fitted effect of over 25% in size
Target sequence (Q9GZX7 whole entry, looked up): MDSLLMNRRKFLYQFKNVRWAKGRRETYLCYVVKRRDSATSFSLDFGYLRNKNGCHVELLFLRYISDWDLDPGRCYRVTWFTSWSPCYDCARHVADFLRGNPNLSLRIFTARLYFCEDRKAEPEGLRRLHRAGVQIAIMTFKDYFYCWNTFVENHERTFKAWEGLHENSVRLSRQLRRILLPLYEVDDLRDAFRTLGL
UDG counterscr: UDG inhibition counter-screen; FRET deamination/UDG coupled assay, UDG read, 4 h; Potency, µM (doses to about 115 µM), usual class: inhibitors; 0.14% of 91,000 active; also: nearly all actives have a fitted effect of over 65% in size
Each line names hits and unclear results; the compound was inactive in the other large screens. Calls follow the shape of the dose curve; as a rule, active = well fitted curve in the direction sought with a large enough effect; inconclusive = small, poorly fitted or top-dose-only effect, or another doubt; inactive = no such curve, though single readings can be large; an effect the other way counts as inactive or inconclusive.

CCCN(CC)c1ccc(/C=N/NC(=S)Nc2ccc(C)cc2)cc1	none
Cc1cccn2c(=O)c3cc(C(=O)NC(C)c4ccccc4)c(=N)n(CCOCCO)c3nc12 (stereo unspecified)	none
O=C(O)c1ccc(Nc2nc(-c3ccc(Cl)cc3)cs2)cc1O	AID inh 79.4µM
COc1ccccc1CN1CCC(CNC(=O)c2cnn(-c3ccc(C)c(C)c3)c2C2CCN(C(=O)OC(C)(C)C)CC2)CC1	AID inh inconclusive
Cn1nc(-c2ccc(N3CCOCC3)c(NC(=O)COc3ccccc3)c2)c2ccccc2c1=O	AID inh inconclusive, UDG counterscr 89.1µM
CCOc1ccccc1C(=O)Nc1c(NCc2ccccc2)c2ccccc2oc1=O	none
N#C/C(=C\c1ccc(-c2ccc(Cl)c(C(=O)O)c2)o1)c1nc2ccccc2[nH]1	AID inh 28µM
Cc1ccc(-c2cc(C(=O)OCC(=O)NCC(C)C)c3ccccc3n2)o1	none
CC(C)NC(=O)Cn1c(=O)n(-c2ccccc2)c(=O)c2sccc21	none
Cc1cccc(CN2CCC(CNc3ncnc4onc(-c5ccc(Cl)cc5)c34)CC2)c1	AID inh 20µM
CCOC(=O)c1c(C)oc2nc(C)nc(NCc3ccc(Cl)cc3)c12	none
CCCOC(=O)Nc1ccccc1N=C1CCC/C1=C\c1ccccc1	none
CS(=O)(=O)/C(C#N)=C\c1ccc(-c2ccccc2)cc1	AID inh inconclusive
COC(=O)c1cccc(CNc2ccc3c4c(cccc24)CC3)c1	none
Cc1ccn2c(Nc3ccccc3)c(-c3c[nH]c4ccccc34)nc2c1	none
O=C(CC1N=C2c3ccccc3N=C(SCc3ccccc3F)N2C1=O)NCCc1ccccc1 (stereo unspecified)	AID inh 35µM, UDG counterscr inconclusive
CCS(=O)(=O)N1CCc2cc(C(=O)CSc3cccc(OC)c3)ccc21	none
N#Cc1cc2ccccc2nc1N1CCCCC1	none
CC(CNC(=O)c1cc2ccccc2o1)N1CCCC1 (stereo unspecified)	none
CS(=O)(=O)Cc1ccc(CNCc2cccc3ccccc23)cc1	none
COc1ccccc1Nc1nn2c(=O)c3ccc(C(=O)NCc4cccs4)cc3nc2s1	none
COc1ccc(CNCCC(c2ccccc2)c2ccc3c(c2)OCO3)cc1 (stereo unspecified)	AID inh 44.7µM
COc1ccc(CCNC(=O)Cn2c(=O)c3cccn3c3ccccc32)cc1OC	none
NC(=O)c1ccc(CN(C(=O)Cc2cccc(C(F)(F)F)c2)C2CC2)cc1	none
Cc1cc(-n2c(C)nc3ccccc3c2=O)ccc1NC(=O)c1cccc([N+](=O)[O-])c1C	UDG counterscr 89.1µM
CC(C)(C)C(=O)/C(C#N)=C\c1cccc(F)c1	none
COc1ccc(OCCn2c(C3CC(=O)N(c4ccc(F)cc4)C3)nc3ccccc32)cc1 (stereo unspecified)	AID inh inconclusive
COc1ccc(C2=NC(c3ccncc3)=Nc3ccc(OC)cc3N2)cc1	none
C=Cc1ccc(Cn2c(=O)n(-c3cccc(Cl)c3)c(=O)c3c4c(sc32)CN(C(C)=O)CC4)cc1	AID inh inconclusive, UDG counterscr 79µM
CCCN(CCC)CC(O)Cn1cc(/C=C/C(=O)c2ccc(Br)cc2)c2ccccc21 (stereo unspecified)	none
CCn1c2ccccc2c2cc(NC(=O)COc3cc(C)ccc3C)ccc21	UDG counterscr inconclusive
FC(F)(F)c1cc(Cl)c2n[nH]c(=S)n2c1	none
Cc1ccc(NC(=O)c2c(C)nc3sc(C(=O)Nc4ccc(F)cc4)c(N)c3c2-c2ccc(Cl)cc2)c(C)c1	AID inh 31.6µM, UDG counterscr 89.1µM
Cc1ccc(CN2CCC(CNc3ncnc4onc(-c5ccc(Cl)cc5)c34)CC2)cc1	none
CCCCN(C)c1ccc(-c2n[nH]c(=O)c3ccccc23)cc1[N+](=O)[O-]	UDG counterscr 89µM
O=C(C1CC1)N(Cc1ccc2c(c1)CN(S(=O)(=O)c1ccc(F)c(F)c1)CCO2)c1ccccc1	AID inh inconclusive, UDG counterscr 89.1µM
Cc1ccc(C2CCN(C(=O)c3cnn(-c4cccc(Cl)c4)c3C3CCN(C(=O)OC(C)(C)C)CC3)C2)cc1 (stereo unspecified)	AID inh inconclusive
Cc1ccc(C)c(OCC(=O)Nc2ccc(Br)cc2C(=O)O)c1	AID inh 56µM
CCN(CC)CCNC(=O)c1ccc2c(=O)n3nc(Nc4ccccc4)sc3nc2c1	AID inh 71µM
Oc1ccc2[nH]cc(CCNC(c3ccccc3)(c3ccccc3)c3ccccc3)c2c1	none
CCCN(C(=O)CCc1nc(-c2ccc(OC)cc2)no1)c1ccccc1F	AID inh 40µM
NNc1cccc(S(=O)(=O)c2cccc(NN)c2)c1	AID inh inconclusive, UDG counterscr 45µM
Oc1ccc(NCc2ccccc2OCc2ccccc2)cc1	AID inh 32µM, UDG counterscr 79µM
COc1ccc(C2=NC(c3ccccc3)=Nc3ccc(C)cc3N2)cc1	UDG counterscr 79.4µM
Cc1cccc2cc(CN(C(=O)c3ccccc3)C(C)C)c(=O)[nH]c12	none
COc1cccc(CNCc2ccco2)c1	none
COc1ccc2c(c1)CCc1sc(NC(=O)c3cccc(Br)c3)nc1-2	none

Bioassay records as filed in PubChem.
